Results on 32 molecules are retold here after PubChem BioAssay (NCI).

Compounds without any hit were thinned out: in the full panel of roughly 83,000, 20% have a hit.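 Plates (96-well) were seeded with cells, treated with compound at one concentration, and incubated for 48 hours before percent growth was determined.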 Values without a mark were called inactive. Active and inactive are the calls of the source. Rule for the calls: active = growth percent below 10; inactive = the rest.

For the assay, the system named is UACC-62 melanoma. Description: NCI-60 one-dose screen, 48 h (100 = growth as untreated, 0 = no growth, -100 = all killed). Particulars: 10 µM unless noted.
As to `COc1ccc2c(c1)C(=Nc1cc(OC)c(OC)c(OC)c1)C(=O)N2`, the growth was 88.8%. On to `COc1cnc2c(c1)C(=O)c1c-2n(CCCn2ccnc2)c(=O)c2cc(F)ccc12`, for which the growth was -55% (active). For the molecule `C[C@]12CCC(=O)C=C1CCC1C2[C@@H](O)C[C@@]2(C)C1CC[C@]2(O)C(=O)COC(=O)CCC(=O)O` (some centres not stated), the growth is 106%. For `C[C@@H]1[C@H]2[C@H](C=C3[C@@H]4CC[C@H]5Cc6nc7c(nc6C[C@]5(C)[C@H]4C[C@@H](O)[C@@]32C)C[C@@H]2CC[C@H]3C4=C[C@@H]5O[C@@]6(CC[C@](C)(CO)O6)[C@@H](C)[C@@]5(O)[C@@]4(C)[C@H](O)C[C@@H]3[C@@]2(C)C7)O[C@]12CCC(C)(C)O2`, the growth was -0.259% (active). For `CCOC(=O)/C=C1/SC(=Nc2ccc(C#N)cc2)N(Cc2ccco2)C1=O`, the growth is 35.5%.

As to `C[C@H](C(=O)N[C@@H](Cc1ccc(-c2ccccc2)cc1)C(=O)NC1CC(C)(C)NC(C)(C)C1)c1ccc(-c2ccccc2)c(F)c1`, the growth was -43.9% (active). Take `Nc1ccccc1C#Cc1ccccc1C#Cc1ccc(OCCCCCCOc2ccc(C#Cc3ccccc3C#Cc3ccccc3N)cc2)cc1`: the growth is 96.6%. Next, `CCSc1nc(-c2ccco2)n2nc(-c3ccco3)cc2n1`: 89.8%; `CN(C)c1ccc(-c2nc3ncc(Br)cc3o2)cc1`: 87.3%; `CN1CCN(c2nc3scc(-c4ccccc4)c3c(=O)[nH]2)CC1`: 94.2%. For `CC(=O)OC1Oc2cc(C)c(C)cc2-c2oc(=O)c(-c3ccccc3)cc21` (configuration not stated), the growth was 14.2%. Next, `N#CC(C#N)C(C#N)C#N`: 98.6%. On to `CCOC(=O)c1sc(NC(=O)COc2cccc(/C=C3\CCc4cc(OC)ccc4C3=O)c2)nc1C`, for which the growth was 60.8%. With `COc1cnc2c(c1)C(=O)c1c-2n(CCCN2CCOCC2)c(=O)c2cc(F)ccc12`, the growth was -52% (active). Turning to `CCN1CC2=C(Nc3nc(SC)[nH]c(=O)c3C2c2cc(OC)c(OC)c(OC)c2)/C(=C/c2cc(OC)c(OC)c(OC)c2)C1` (configuration not stated), the growth is 90.1%. `CCOC(=O)CCC(=O)O[C@H]1[C@H](O[C@@H]2[C@@H](C)[C@H](O[C@H]3C[C@@](C)(OC)[C@@H](O)[C@H](C)O3)[C@@H](C)C(=O)O[C@H](CC)[C@@](C)(O)[C@H](O)[C@@H](C)C(=O)[C@H](C)C[C@@]2(C)O)O[C@H](C)C[C@@H]1N(C)C`: the growth is 102%. On to `CNCCCn1c2c(c3ccc(F)cc3c1=O)C(=O)c1cc(OC)cnc1-2`, for which the growth was -33.4% (active). On to `NC(=NCCCCCCN=C(N)/N=C(\N)Nc1ccc(Cl)cc1)/N=C(\N)Nc1ccc(Cl)cc1`, for which the growth was 8.7% (active). In the case of `O=C1CSC(c2ccccc2Cl)N1c1nnc(Cn2nnc3ccccc32)o1` (configuration not stated), the growth was 63.8%.

As to `O=C(O)CCC(=O)OC[C@@H](NC(=O)C(Cl)Cl)[C@H](O)c1ccc([N+](=O)[O-])cc1`, the growth is 98%. For the molecule `COc1ccc(-c2cc(-c3nnc(SCC(=O)Nc4ccc(C(C)=O)cc4)n3-c3ccccc3)c3ccccc3n2)cc1OC`, the growth was 111%. For `C[C@H](C(=O)N[C@@H](Cc1ccc(-c2ccccc2)cc1)C(=O)NC1CC(C)(C)N(C)C(C)(C)C1)c1ccc(-c2ccccc2)c(F)c1`, the growth was -57.6% (active). On to `O=C(O)C1C(c2ccccc2)c2ccccc2C(O)C1CO` (configuration not stated), for which the growth was 95.3%. Regarding `CSc1nc(Nc2ccc(S(=O)(=O)Nc3ccon3)cc2)c(C#N)c(-c2ccc(Cl)cc2)n1`, the growth is 107%. In the case of `Cc1cc(C)c(C(=O)c2cccs2)c(C)c1` it was 97%.

Turning to `COC(=O)C1(NC(=O)CNC(=O)OCc2ccccc2)CCCC1`, the growth was 92.3%. In the case of `Cc1cc(C)nc(NS(=O)(=O)c2ccc(Nc3nc4nc(SCc5ccccc5)nc(-c5ccc(O)cc5)c4c(=O)[nH]3)cc2)n1` it was 83.5%; in that of `Nc1ccc(N=Nc2ccccc2)cc1[N+](=O)[O-]`, 73%.

Regarding `NS(=O)(=O)c1cc2c(cc1Cl)NC=NS2(=O)=O`, the growth is 103%. As for `CCOC(=O)C1=CCC(n2cc(C)c(=O)[nH]c2=O)O1` (configuration not stated), the growth was 96%. Take `C[C@@H]1C[C@@H]([C@@H](CC2CC(=O)NC(=O)C2)OC(=O)CC(=O)c2ccccc2)C(=O)[C@@H](C)C1`: the growth is 11.2%.

`OCc1n(Cc2ccc3ccccc3c2)cc[n+]1Cc1ccc2ccccc2c1`: the growth was 12.8%.
